Our source for the outcome and AC50 values is PubChem BioAssay (EPA / NIEHS).

Read-out in test [1]: C-C motif chemokine 2 (Homo sapiens) (UniProt P13500)
Put plainly: BSK_KF3CT_MCP1: BioMAP Diversity Plus: KF3CT Assay for Monocyte Chemoattractant Protein 1 (MCP1/CCL2) Biomarker Activity (AID 2283073). Particulars: primary human keratinocytes with fibroblasts; actives raise or lower the signal. An outline of the steps:
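KF3CT skin co-culture (keratinocytes/foreskin fibroblasts), 24 h post-dose; MCP-1 by ELISA; gain/loss of signal fit bidirectionally vs DMSO baseline.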

Read-out in test [2]: Matrix Metallopeptidase 9 (MMP9), MMP9 (gene 4318)
As to the kind of experiment: BSK_KF3CT_MMP9: BioMAP Diversity Plus: KF3CT Assay for Matrix Metallopeptidase 9 (MMP9) Biomarker Activity (AID 2283074). Particulars: primary human keratinocytes with fibroblasts; actives raise or lower the signal. An outline of the steps:
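Keratinocyte plus foreskin fibroblast human primary skin co-culture was dosed with chemical and MMP-9 was quantified by ELISA 24 h later. Bidirectional curve fitting used DMSO as negative control and activity baseline.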

Read-out in test [3]: urokinase plasminogen activator (uPA), PLAU (gene 5328)
As to the kind of experiment: BSK_KF3CT_uPA: BioMAP Diversity Plus: KF3CT Assay for urokinase plasminogen activator (uPA) Biomarker Activity (AID 2283075). Conditions: primary human keratinocytes with fibroblasts; actives raise or lower the signal. An outline of the steps: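 Human keratinocyte plus foreskin fibroblast primary co-culture exposed to chemical for 24 h. uPA levels were quantified by ELISA, and activity was fitted bidirectionally against a DMSO negative-control baseline.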

Read-out in test [4]: CD40, CD40 (gene 958)
As to the kind of experiment: BSK_LPS_CD40: BioMAP Diversity Plus: LPS Assay for CD40 Biomarker Activity (AID 2283076). Particulars: primary human HUVEC with PBMC; actives raise or lower the signal. An outline of the steps: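 ELISA readout of CD40 in HUVEC/PBMC co-culture (BSK_LPS system), 24 h post-dosing; bidirectional curve fit, DMSO baseline; parallel SRB total-protein staining for cytotoxicity.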

Read-out in test [5]: E-selectin (Homo sapiens) (UniProt P16581)
Put plainly: BSK_LPS_Eselectin: BioMAP Diversity Plus: LPS Assay for Eselectin Biomarker Activity (AID 2283077). Particulars: primary human HUVEC with PBMC; actives raise or lower the signal. An outline of the steps:
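ELISA readout of E-selectin, 24 h post-dose, HUVEC + PBMC co-culture (LPS system). Gain or loss of signal vs DMSO baseline, bidirectional fit.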

Read-out in test [6]: Interleukin-8 (IL8), CXCL8 (gene 3576)
Put plainly: BSK_LPS_IL8: BioMAP Diversity Plus: LPS Assay for Interleukin-8 (IL8) Biomarker Activity (AID 2283078). Particulars: primary human HUVEC with PBMC; actives raise or lower the signal. An outline of the steps:
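HUVEC + PBMC co-culture, LPS-activated; test chemicals dosed, IL-8 read by ELISA at 24 h. Bidirectional curve fit vs DMSO baseline (gain or loss of signal).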

Test [7] is described as follows: BSK_LPS_SRB: Viability Assessment in the BioMAP Diversity Plus: LPS Assay (AID 2283079).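 Also: total protein by sulforhodamine B absorbance as a cytotoxicity measure; measured one day after compound addition; fitted in both directions against DMSO so loss or gain of signal counts.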 Particulars: primary human HUVEC with PBMC. An outline of the steps: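 HUVEC + PBMC co-culture, LPS-stimulated; compound 24 h. 10% TCA fix, 0.1% SRB stain, A560. Bidirectional fit vs DMSO.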
Read-out in test [8]: Interleukin-1 alpha (IL1a), IL1A (gene 3552)
As to the kind of experiment: BSK_LPS_IL1a: BioMAP Diversity Plus: LPS Assay for Interleukin-1 alpha (IL1a) Biomarker Activity (AID 2283080). Conditions: primary human HUVEC with PBMC; actives raise or lower the signal. An outline of the steps:
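HUVEC/PBMC co-culture, LPS system; 24 h after dosing; IL-1a by ELISA; gain or loss of signal fitted bidirectionally vs DMSO baseline.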

Read-out in test [9]: Monocyte Chemoattractant Protein-1 (MCP1), CCL2 (gene 6347)
As to the kind of experiment: BSK_LPS_MCP1: BioMAP Diversity Plus: LPS Assay for Monocyte Chemoattractant Protein-1 (MCP1) Biomarker Activity (AID 2283081).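 As to AC50: secreted MCP-1 protein quantified by ELISA in culture supernatant.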 Particulars: primary human HUVEC with PBMC; actives raise or lower the signal. An outline of the steps:
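ELISA read-out of MCP-1 after 24 h chemical dosing of a human umbilical vein endothelial cell/peripheral blood mononuclear cell co-culture stimulated with LPS. Gain or loss of signal fitted relative to DMSO controls.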

Test [10] can be described thus: BSK_LPS_PGE2: BioMAP Diversity Plus: LPS Assay for Prostaglandin E2 (PGE2) Biomarker Activity (AID 2283082). Particulars: primary human HUVEC with PBMC; actives raise or lower the signal. An outline of the steps:
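HUVEC plus human PBMC co-culture stimulated with LPS; secreted PGE2 quantified by ELISA 24 h after chemical dosing. Activity fitted bidirectionally against DMSO baseline; parallel SRB staining (0.1% SRB after 10% TCA fixation, 560 nm) flags overt cytotoxicity.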

Read-out in test [11]: Macrophage colony-stimulating factor (MCSF), CSF1 (gene 1435)
As to the kind of experiment: BSK_LPS_MCSF: BioMAP Diversity Plus: LPS Assay for Macrophage colony-stimulating factor (MCSF) Biomarker Activity (AID 2283083). Particulars: primary human HUVEC with PBMC; actives raise or lower the signal. An outline of the steps: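 HUVEC + PBMC co-culture (human primary), 24 h post-dose; M-CSF by ELISA; gain/loss of signal fitted bidirectionally vs DMSO baseline.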

Read-out in test [12]: Tissue Factor, F3 (gene 2152)
As to the kind of experiment: BSK_LPS_TissueFactor: BioMAP Diversity Plus: LPS Assay for Tissue Factor Biomarker Activity (AID 2283084). Conditions: primary human HUVEC with PBMC; actives raise or lower the signal. An outline of the steps: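 HUVEC/PBMC co-culture, LPS-activated; CD142 ELISA read 24 h post-dose; bidirectional curve fit vs DMSO negative control.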

Read-out in test [13]: Tumor necrosis factor (Homo sapiens) (UniProt P01375)
Put plainly: BSK_LPS_TNFa: BioMAP Diversity Plus: LPS Assay for Tumour Necrosis Factor alpha (TNFa) Biomarker Activity (AID 2283085). Conditions: primary human HUVEC with PBMC; actives raise or lower the signal. An outline of the steps: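 Human umbilical vein endothelial cells co-cultured with PBMC and stimulated with LPS. TNFa was measured by ELISA 24 h after chemical dosing, fitted bidirectionally relative to DMSO.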

Read-out in test [14]: Vascular cell adhesion molecule 1 (VCAM1), VCAM1 (gene 7412)
Put plainly: BSK_LPS_VCAM1: BioMAP Diversity Plus: LPS Assay for Vascular cell adhesion molecule 1 (VCAM1) Biomarker Activity (AID 2283086). Particulars: primary human HUVEC with PBMC; actives raise or lower the signal. An outline of the steps:
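Human umbilical vein endothelial cells co-cultured with PBMC and stimulated with LPS; VCAM-1 measured by ELISA 24 h after dosing. Bidirectional curve fitting against DMSO baseline; cytotoxicity tracked in parallel by SRB total-protein staining.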

Read-out in test [15]: CD38, CD38 (gene 952)
Put plainly: BSK_SAg_CD38: BioMAP Diversity Plus: SAg Assay for CD38 Biomarker Activity (AID 2283087). Particulars: primary human HUVEC with PBMC; actives raise or lower the signal. An outline of the steps:
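Human HUVEC plus PBMC co-culture stimulated with superantigen; CD38 measured by ELISA 24 h after chemical dosing. Fluorescence read-out, bidirectional fit against DMSO; cytotoxicity tracked in parallel by SRB and Alamar Blue.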

Read-out in test [16]: CD40, CD40 (gene 958)
Put plainly: BSK_SAg_CD40: BioMAP Diversity Plus: SAg Assay for CD40 Biomarker Activity (AID 2283088). Conditions: primary human HUVEC with PBMC; actives raise or lower the signal. An outline of the steps: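 HUVEC/PBMC co-culture, 24 h post-dose; CD40 by ELISA, fluorescence intensity; bidirectional fit vs DMSO negative control.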

Read-out in test [17]: CD69, CD69 (gene 969)
As to the kind of experiment: BSK_SAg_CD69: BioMAP Diversity Plus: SAg Assay for CD69 Biomarker Activity (AID 2283089). Conditions: primary human HUVEC with PBMC; actives raise or lower the signal. An outline of the steps: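 Values derive from bidirectional fitting relative to DMSO vehicle. Cells: umbilical vein endothelium plus peripheral blood mononuclear cells, treated 24 h before fluorescent ELISA for CD69.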

Read-out in test [18]: Monocyte Chemoattractant Protein-1 (MCP1), CCL2 (gene 6347)
As to the kind of experiment: BSK_SAg_MCP1: BioMAP Diversity Plus: SAg Assay for Monocyte Chemoattractant Protein-1 (MCP1) Biomarker Activity (AID 2283090). Conditions: primary human HUVEC with PBMC; actives raise or lower the signal. An outline of the steps:
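MCP-1 levels in the endothelial–PBMC SAg co-culture were quantified by ELISA at 24 h post-dosing; both increases and decreases versus DMSO scored. Cytotoxicity monitored by SRB total protein in parallel cultures.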

Read-out in test [19]: E-selectin (Homo sapiens) (UniProt P16581)
As to the kind of experiment: BSK_SAg_Eselectin: BioMAP Diversity Plus: SAg Assay for Eselectin Biomarker Activity (AID 2283091). Particulars: primary human HUVEC with PBMC; actives raise or lower the signal. An outline of the steps:
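E-selectin ELISA readout at 24 h post-dosing in human umbilical vein endothelial cell/PBMC co-culture; gain or loss of signal fitted relative to DMSO baseline.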

Read-out in test [20]: Monokine induced gamma interferon (MIG), CXCL9 (gene 4283)
Put plainly: BSK_SAg_MIG: BioMAP Diversity Plus: SAg Assay for Monokine induced gamma interferon (MIG) Biomarker Activity (AID 2283092). Conditions: primary human HUVEC with PBMC; actives raise or lower the signal. An outline of the steps: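 Values reflect bidirectional fitting of ELISA-measured MIG against DMSO vehicle, taken 24 h after dosing of a co-culture of human umbilical vein endothelial cells and peripheral blood mononuclear cells.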

The structures appear in SMILES notation. Activity calls are given as the source filed them. The calls were made as follows: active = hit-call score of the fitted dose curve at least 0.9, where 1 is the maximum; inactive = score below 0.9.

Chain of E-selectin (Homo sapiens) (P16581 whole entry, looked up): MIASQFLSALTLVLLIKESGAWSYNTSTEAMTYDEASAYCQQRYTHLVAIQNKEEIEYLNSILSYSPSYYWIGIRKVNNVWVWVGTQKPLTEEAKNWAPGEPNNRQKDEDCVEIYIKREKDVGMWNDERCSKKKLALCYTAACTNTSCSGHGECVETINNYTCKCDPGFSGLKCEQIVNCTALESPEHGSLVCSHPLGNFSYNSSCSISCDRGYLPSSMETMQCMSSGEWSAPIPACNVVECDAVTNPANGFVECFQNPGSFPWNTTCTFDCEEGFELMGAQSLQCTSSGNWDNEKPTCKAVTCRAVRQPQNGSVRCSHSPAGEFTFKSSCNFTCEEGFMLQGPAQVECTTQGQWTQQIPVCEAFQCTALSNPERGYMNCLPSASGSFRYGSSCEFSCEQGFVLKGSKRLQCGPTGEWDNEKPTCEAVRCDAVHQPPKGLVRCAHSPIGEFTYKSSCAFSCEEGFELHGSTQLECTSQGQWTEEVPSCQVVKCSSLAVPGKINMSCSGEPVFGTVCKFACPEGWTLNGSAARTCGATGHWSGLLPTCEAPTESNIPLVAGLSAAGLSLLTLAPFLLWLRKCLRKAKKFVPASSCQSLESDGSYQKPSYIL
Chain of Tumor necrosis factor (Homo sapiens) (P01375 whole entry, looked up): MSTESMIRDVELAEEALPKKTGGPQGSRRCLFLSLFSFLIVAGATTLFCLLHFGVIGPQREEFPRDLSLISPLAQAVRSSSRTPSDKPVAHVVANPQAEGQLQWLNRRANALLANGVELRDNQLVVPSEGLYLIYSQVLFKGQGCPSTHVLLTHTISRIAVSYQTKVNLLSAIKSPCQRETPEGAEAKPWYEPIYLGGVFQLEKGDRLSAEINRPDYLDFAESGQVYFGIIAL

Regarding `CCCCC(CC)COCCC#N` (stereo not drawn), the result in [1], in test [2], in [3], in test [4], in test [5] and in test [6] was inactive. Besides, the result in [7], in test [8], in [10], in test [11], in [12] and in test [13] was inactive. Further, the outcome in test [14], in test [15], in [16], in test [17], in test [18] and in [19] was inactive. For the same molecule, in [20], the result was inactive. Besides, the AC50 in [9] is 16 nM (active).

For `c1ccc2c(c1)c1cccc3ccc4cccc2c4c31`, the outcome in [1], in [2], in test [4], in [5], in [6] and in [7] was inactive. The outcome in [8], in [9], in [10], in [11], in test [13] and in test [14] was inactive. Also, the result in [15], in [16], in [17], in test [18], in test [19] and in [20] was inactive. In addition, the AC50 in test [3] is 43.9 nM (active); in [12], 369 nM (active).

As to `COc1cc(C=O)ccc1OC(=O)C(C)C`, the outcome in test [1], in [2], in [3], in test [4], in test [5] and in test [6] was inactive. In addition, the outcome in test [7], in test [8], in test [9], in test [10], in test [11] and in test [12] was inactive. Moreover, the result in [13], in test [14], in test [15], in [16], in [17] and in test [18] was inactive. Further, the outcome in test [19] and in test [20] was inactive.

Consider `COC(=O)c1ccc(C)cc1`, for which the outcome in test [1], in test [3], in test [4], in [5], in test [6] and in test [7] was inactive. Further, the result in test [8], in test [9], in [10], in test [11], in test [12] and in [13] was inactive. Also, the result in test [14], in [15], in test [16], in test [17], in test [18] and in test [19] was inactive. Moreover, in test [20], the result was inactive.

Take `CCCCCCCCC=O`: the result in [1], in [2], in [3], in [4], in [5] and in test [6] was inactive. Moreover, the result in [7], in [8], in [9], in test [10], in [11] and in [12] was inactive. For the same molecule, the outcome in test [13], in [14], in test [15], in test [16], in test [17] and in test [18] was inactive. In addition, the result in test [19] and in test [20] was inactive.

`NCCNCCN`: the result in test [1], in test [3], in test [4], in [5], in [6] and in [7] was inactive. Further, the result in [8], in test [9], in test [10], in test [11], in [12] and in test [13] was inactive. Besides, the outcome in [14], in test [15], in [16], in [17], in test [18] and in test [19] was inactive. For the same molecule, the result in [20] was inactive.
